Measured values: the supplement of paper PMC8728848
Only a selection was taken, and the strongest signals are over-represented in it overall.

Assays:
Assay in all cases: glycan array binding signal (z-score within array); higher = stronger binding
Conditions in all cases: glycan notation: IUPAC condensed, linker removed
GlcNAc(b1-3)Man = molecular target: GlcNAc(b1-3)Man
Method in brief: (§1)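 From the Consortium for Functional Glycomics database, 3228 arrays were curated, keeping only those whose protein sequence was available. Binding is given as a within-array Z-score averaged across arrays sharing a protein sequence and across linkers. Negative Z-scores can be read as non-binding.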

[1] = molecular target: GlcNAc(b1-4)[GlcNAc(b1-6)]GalNAc
Method in brief: as §1

[2] = molecular target: Man(a1-3)[Man(a1-6)]Man(a1-6)[Man(a1-2)Man(a1-3)]Man(b1-4)GlcNAc(b1-4)GlcNAc
Method in brief: as §1

[3] = molecular target: Neu5Ac(a2-3)Gal(b1-3)GlcNAc(b1-2)[Neu5Ac(a2-3)Gal(b1-3)GlcNAc(b1-4)]Man(a1-6)[Neu5Ac(a2-3)Gal(b1-3)GlcNAc(b1-2)Man(a1-3)]Man(b1-4)GlcNAc(b1-4)GlcNAc
Method in brief: as §1

[4] = molecular target: Neu5Ac(a2-3)Gal(b1-4)GlcNAc(b1-2)Man(a1-3)[GlcNAc(b1-4)][Neu5Ac(a2-3)Gal(b1-4)GlcNAc(b1-2)Man(a1-6)]Man(b1-4)GlcNAc(b1-4)GlcNAc
Method in brief: as §1

[5] = molecular target: Neu5Ac(a2-3)Gal(b1-4)GlcNAc(b1-2)[Neu5Ac(a2-3)Gal(b1-4)GlcNAc(b1-4)]Man(a1-3)[GlcNAc(b1-4)][Neu5Ac(a2-3)Gal(b1-4)GlcNAc(b1-4)Man(a1-6)]Man(b1-4)GlcNAc(b1-4)GlcNAc
Method in brief: as §1

[6] = molecular target: Neu5Ac(a2-3)Gal(b1-4)GlcNAc(b1-6)GalNAc
Method in brief: as §1

[7] = molecular target: Neu5Ac(a2-3)Gal(b1-4)[Fuc(a1-3)]GlcNAc(b1-3)Gal(b1-4)[Fuc(a1-3)]GlcNAc(b1-3)Gal(b1-4)[Fuc(a1-3)]GlcNAc
Method in brief: as §1

[8] = molecular target: Neu5Ac(a2-6)Gal(b1-4)GlcNAc(b1-3)[Neu5Ac(a2-6)Gal(b1-4)GlcNAc(b1-6)]GalNAc
Method in brief: as §1

[9] = molecular target: Neu5Gc(a2-3)Gal(b1-3)GlcNAc
Method in brief: as §1

[10] = molecular target: Neu5Gc(a2-6)Gal(b1-4)GlcNAc
Method in brief: as §1

Neu5Gc(a2-6)GalNAc = molecular target: Neu5Gc(a2-6)GalNAc
Method in brief: as §1

[11] = molecular target: Fuc(a1-2)Gal(b1-3)GlcNAc(b1-2)Man(a1-3)[Fuc(a1-2)Gal(b1-3)GlcNAc(b1-2)Man(a1-6)]Man(b1-4)GlcNAc(b1-4)[Fuc(a1-6)]GlcNAc
Method in brief: as §1

[12] = molecular target: Fuc(a1-2)Gal(b1-4)[Fuc(a1-3)]GlcNAc(b1-2)[Fuc(a1-2)Gal(b1-4)[Fuc(a1-3)]GlcNAc(b1-4)]Man(a1-3)[Fuc(a1-2)Gal(b1-4)[Fuc(a1-3)]GlcNAc(b1-2)Man(a1-6)]Man(b1-4)GlcNAc(b1-4)GlcNAc
Method in brief: as §1

[13] = molecular target: Fuc(a1-2)[Gal(a1-3)]Gal(b1-3)GalNAc
Method in brief: as §1

[14] = molecular target: Fuc(a1-2)[Gal(a1-3)]Gal(b1-4)GlcNAc(b1-6)GalNAc
Method in brief: as §1

[15] = molecular target: Fuc(a1-2)[GalNAc(a1-3)]Gal(b1-4)GlcNAc
Method in brief: as §1

[16] = molecular target: Fuc(a1-3)[GalNAc(b1-4)]GlcNAc
Method in brief: as §1

[17] = molecular target: Gal(a1-3)Gal(b1-3)GlcNAc(b1-6)GalNAc
Method in brief: as §1

[18] = molecular target: Gal(a1-3)Gal(b1-3)[Fuc(a1-4)]GlcNAc(b1-2)Man(a1-3)[Gal(a1-3)Gal(b1-3)[Fuc(a1-4)]GlcNAc(b1-2)Man(a1-6)]Man(b1-4)GlcNAc(b1-4)GlcNAc
Method in brief: as §1

[19] = molecular target: Gal(a1-3)Gal(b1-4)GlcNAc(b1-6)GalNAc
Method in brief: as §1

[20] = molecular target: Gal(a1-3)Gal(b1-4)[Fuc(a1-3)]GlcNAc
Method in brief: as §1

[21] = molecular target: Gal(a1-4)Gal(b1-4)GlcNAc(b1-2)Man(a1-3)[Gal(a1-4)Gal(b1-4)GlcNAc(b1-2)Man(a1-6)]Man(b1-4)GlcNAc(b1-4)GlcNAc
Method in brief: as §1

[22] = molecular target: Gal(b1-3)GalNAc(a1-3)[Fuc(a1-2)]Gal(b1-4)GlcNAc
Method in brief: as §1

[23] = molecular target: Gal(b1-3)GlcNAc(a1-6)Gal(b1-4)GlcNAc
Method in brief: as §1

Gal(b1-4)Gal = molecular target: Gal(b1-4)Gal
Method in brief: as §1

Gal(b1-4)Glc = molecular target: Gal(b1-4)Glc
Method in brief: as §1

[24] = molecular target: Gal(b1-4)GlcNAc(b1-2)[Gal(b1-4)GlcNAc(b1-4)]Man(a1-3)[GlcNAc(b1-4)][Gal(b1-4)GlcNAc(b1-2)Man(a1-6)]Man(b1-4)GlcNAc(b1-4)GlcNAc
Method in brief: as §1

[25] = molecular target: Gal(b1-4)GlcNAc(b1-3)Gal(b1-4)GlcNAc(b1-2)[Gal(b1-4)GlcNAc(b1-3)Gal(b1-4)GlcNAc(b1-6)]Man(a1-6)[Gal(b1-4)GlcNAc(b1-3)Gal(b1-4)GlcNAc(b1-2)Man(a1-3)]Man(b1-4)GlcNAc(b1-4)GlcNAc
Method in brief: as §1

[26] = molecular target: Gal(b1-4)GlcNAc(b1-6)GalNAc
Method in brief: as §1

Gal3S4S(b1-4)GlcNAc = molecular target: Gal3S4S(b1-4)GlcNAc
Method in brief: as §1

Gal6S(b1-4)GlcNAc6S = molecular target: Gal6S(b1-4)GlcNAc6S
Method in brief: as §1

[27] = molecular target: GalNAc(b1-3)Gal(a1-4)Gal(b1-4)GlcNAc(b1-3)Gal(b1-4)Glc
Method in brief: as §1

[28] = molecular target: GalNAc(b1-4)GlcNAc(b1-2)Man
Method in brief: as §1

GlcA(b1-3)GlcNAc = molecular target: GlcA(b1-3)GlcNAc
Method in brief: as §1

[29] = molecular target: GlcNAc(b1-2)[GlcNAc(b1-4)]Man(a1-3)[GlcNAc(b1-4)][GlcNAc(b1-2)Man(a1-6)]Man(b1-4)GlcNAc(b1-4)GlcNAc
Method in brief: as §1

[30] = molecular target: GlcNAc(b1-3)Gal(b1-4)GlcNAc(b1-2)Man(a1-3)[GlcNAc(b1-3)Gal(b1-4)GlcNAc(b1-2)Man(a1-6)]Man(b1-4)GlcNAc(b1-4)[Fuc(a1-6)]GlcNAc
Method in brief: as §1

[31] = molecular target: GlcNAc(b1-3)Gal(b1-4)GlcNAc(b1-2)[GlcNAc(b1-3)Gal(b1-4)GlcNAc(b1-6)]Man(a1-6)[GlcNAc(b1-3)Gal(b1-4)GlcNAc(b1-2)Man(a1-3)]Man(b1-4)GlcNAc(b1-4)GlcNAc
Method in brief: as §1

[32] = molecular target: GlcNAc(b1-3)Gal(b1-4)GlcNAc(b1-3)Gal(b1-4)GlcNAc(b1-2)Man(a1-3)[GlcNAc(b1-3)Gal(b1-4)GlcNAc(b1-3)Gal(b1-4)GlcNAc(b1-2)Man(a1-6)]Man(b1-4)GlcNAc(b1-4)GlcNAc
Method in brief: as §1

[33] = molecular target: GlcNAc(b1-3)Gal(b1-4)GlcNAc(b1-3)Gal(b1-4)GlcNAc(b1-2)Man(a1-3)[GlcNAc(b1-3)Gal(b1-4)GlcNAc(b1-3)Gal(b1-4)GlcNAc(b1-2)Man(a1-6)]Man(b1-4)GlcNAc(b1-4)[Fuc(a1-6)]GlcNAc
Method in brief: as §1

[34] = molecular target: GlcNAc(b1-3)Gal(b1-4)GlcNAc(b1-3)Gal(b1-4)GlcNAc(b1-3)Gal(b1-4)GlcNAc(b1-2)Man(a1-3)[GlcNAc(b1-3)Gal(b1-4)GlcNAc(b1-3)Gal(b1-4)GlcNAc(b1-3)Gal(b1-4)GlcNAc(b1-2)Man(a1-6)]Man(b1-4)GlcNAc(b1-4)[Fuc(a1-6)]GlcNAc
Method in brief: as §1

[35] = molecular target: GlcNAc(b1-4)GlcNAc(b1-4)GlcNAc
Method in brief: as §1

B1: cFel (Cyprinus carpio), P68512 (protein)
chain: LDCTVIDGNLKQIDAGSGSVVGVNNLNETFVLIDNVFTKISGSLKHFSVGPAGQLGVNTANNIFKYQSGGFVQLAGLLKQVDAGGDQIIAGVNMYDDIYCLNMDANNKWPSSNTPWVQINGKLKYYSCGPYSCWGVNSNDQIFIMKDVSSNVCSGSGSFINIPGLLSMIEVATDGSVFGVNSQGNLYQRTGVTRSKPDGTDWISMVACPNGHKHVSFDLGVLWLVCVDGSIRKCILTD
glycan array binding signal (z-score) (GlcNAc(b1-3)Man): 3.22 | glycan array binding signal (z-score) [1]: -0.003 | glycan array binding signal (z-score) [2]: 0.309 | glycan array binding signal (z-score) [3]: 0.972 | glycan array binding signal (z-score) [4]: 3.12 | glycan array binding signal (z-score) [5]: -0.578 | glycan array binding signal (z-score) [6]: -0.95 | glycan array binding signal (z-score) [7]: -1.09 | glycan array binding signal (z-score) [8]: 3.16 | glycan array binding signal (z-score) [9]: 2.89 | glycan array binding signal (z-score) [10]: -1.34 | glycan array binding signal (z-score) (Neu5Gc(a2-6)GalNAc): 0.828

B2: Lb MiSSP8 (Laccaria bicolor) (protein)
chain: MYFHTLFACATLMLITTAHASPTVINSLDSRKADLNGDVEARHAADWRRDSDWRRDSDWRRDSDWRRDSD
glycan array binding signal (z-score) [11]: 1.26 | glycan array binding signal (z-score) [12]: 1.27 | glycan array binding signal (z-score) [13]: 0.371 | glycan array binding signal (z-score) [14]: -0.53 | glycan array binding signal (z-score) [15]: -0.502 | glycan array binding signal (z-score) [16]: 1.06 | glycan array binding signal (z-score) [17]: -0.806 | glycan array binding signal (z-score) [18]: 1.55 | glycan array binding signal (z-score) [19]: -0.599 | glycan array binding signal (z-score) [20]: -0.488 | glycan array binding signal (z-score) [21]: 10.8 | glycan array binding signal (z-score) [22]: -0.267 | glycan array binding signal (z-score) [23]: -0.136 | glycan array binding signal (z-score) (Gal(b1-4)Gal): -3.19 | glycan array binding signal (z-score) (Gal(b1-4)Glc): 0.702 | glycan array binding signal (z-score) [24]: -0.274 | glycan array binding signal (z-score) [25]: 2.86 | glycan array binding signal (z-score) [26]: -0.433 | glycan array binding signal (z-score) (Gal3S4S(b1-4)GlcNAc): -0.771 | glycan array binding signal (z-score) (Gal6S(b1-4)GlcNAc6S): -0.571 | glycan array binding signal (z-score) [27]: 4.15 | glycan array binding signal (z-score) [28]: -0.744 | glycan array binding signal (z-score) (GlcA(b1-3)GlcNAc): 3.78 | glycan array binding signal (z-score) [29]: -0.64 | glycan array binding signal (z-score) [30]: 2.31 | glycan array binding signal (z-score) [31]: 0.54 | glycan array binding signal (z-score) [32]: 2.57 | glycan array binding signal (z-score) [33]: 2.43 | glycan array binding signal (z-score) [34]: 2.57 | glycan array binding signal (z-score) [35]: 0.319
